Data from PubChem BioAssay (EPA / NIEHS).
Records with an inconclusive call do not appear. More than one record can exist for a structure, and the calls need not agree. Activity calls are given as the source filed them. The calls were made as follows, unless noted: active = hit-call score of the fitted dose curve at least 0.9, where 1 is the maximum; inactive = score below 0.9.

How the values were obtained:
[1] = target: Bile acid receptor (Homo sapiens) (UniProt Q96RI1); assay: OT_FXR_FXRSRC1_0480: Odyssey Thera (OT) 8-hour HEK293T Protein-Complementation Assay for Farnesoid X receptor/SRC-1 Co-activator (AID 2283383; active = hit-call score of the fitted dose curve at least 0.9, where 1 is the maximum)
In short: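 HEK293T cells expressing FXR and SRC-1 fused to reporter fragments were dosed with compound for 8 h; fluorescence from the reconstituted reporter marked co-activator recruitment. Gain of signal was fitted against the DMSO baseline.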

[2] = target: Retinoic acid receptor RXR-alpha (Homo sapiens) (UniProt P19793); assay: OT_NURR1_NURR1RXRa_0480: Odyssey Thera (OT) 8-hour HEK293T Protein Complementation Assay for Nurr1/retinoid X receptor (RXR) (AID 2283385; active = hit-call score of the fitted dose curve at least 0.9, where 1 is the maximum)
In short: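 HEK293T cells expressing Nurr1 and RXRα fused to reporter fragments were dosed with compound for 8 hours. Complex formation was read as fluorescence intensity and analysed as gain of signal against DMSO as baseline.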

[3] = target: Retinoic acid receptor RXR-alpha (Homo sapiens) (UniProt P19793); assay: OT_NURR1_NURR1RXRa_1440: Odyssey Thera (OT) 24-hour HEK293T Protein Complementation Assay for Nurr1/retinoid X receptor (RXR) (AID 2283386; active = hit-call score of the fitted dose curve at least 0.9, where 1 is the maximum)
In short: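 HEK293T cells were dosed with compound and read 24 h later by fluorescence intensity in a protein-fragment complementation format, where Nurr1–RXRα interaction reconstitutes a split reporter. Activity was fitted as gain of signal relative to DMSO baseline.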

[4] = target: Peroxisome proliferator-activated receptor gamma (Homo sapiens) (UniProt P37231); assay: OT_PPARg_PPARgSRC1_0480: Odyssey Thera (OT) 8-hour Protein-Complementation Assay for Peroxisome Proliferator-activated Receptor Gamma / SRC-1 Co-activator (AID 2283387; active = hit-call score of the fitted dose curve at least 0.9, where 1 is the maximum;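 also: nuclear to cytoplasmic split Venus YFP fluorescence ratio reporting PPARg SRC-1 interaction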)
In short: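 Read-out: 488 nm N/C fluorescence ratio from complemented Venus YFP fragments, ≥350 cells per image, gain-of-signal fitted against DMSO baseline. Fusions of PPARg/SRC-1 with IFP1/IFP2 expressed transiently in HEK293T; compounds applied 8 h.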

[5] = target: Peroxisome proliferator-activated receptor gamma (Homo sapiens) (UniProt P37231); assay: OT_PPARg_PPARgSRC1_1440: Odyssey Thera (OT) 24-hour Protein-Complementation Assay for Peroxisome Proliferator-activated Receptor Gamma/ SRC-1 Co-activator (AID 2283388; active = hit-call score of the fitted dose curve at least 0.9, where 1 is the maximum;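 also: nuclear to cytoplasmic ratio of reconstituted Venus YFP fluorescence in fixed imaged cells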)
In short: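 Readout: nuclear-to-cytoplasmic 488 nm fluorescence ratio, ≥350 cells per image, 8 images per well, after 24 h compound exposure of HEK293T expressing PPARg/SRC-1 split-YFP fusions. Activity fitted in positive direction against DMSO.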

[6] = read-out: Tumor necrosis factor receptor superfamily member 6 (Homo sapiens) (UniProt P25445); assay: LTEA_HepaRG_FAS: Life Technologies and Expression Analysis (LTEA) Assay for Fas cell surface death receptor (FAS) using HepaRG (AID 2283447); conditions: mRNA level, 48 h; actives raise or lower the signal
In short: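 FAS transcript level was measured by TaqMan qRT-PCR against three housekeeping genes after 48 h chemical exposure. Cells were HepaRG, 0.5% DMSO vehicle, with a top concentration of 100 uM and half-log dilutions over eight points, in duplicate.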

[7] = read-out: Fatty acid synthase (Homo sapiens) (UniProt P49327); assay: LTEA_HepaRG_FASN: Life Technologies and Expression Analysis (LTEA) Assay for Fatty Acid Synthase (FASN) using HepaRG (AID 2283448); conditions: mRNA level, 48 h; actives raise or lower the signal
In short: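 Differentiated human HepaRG cells were exposed for 48 h in serum-free induction medium to eight half-log concentrations up to 100 uM in 0.5% DMSO, in duplicate. FASN mRNA was quantified by TaqMan qRT-PCR, normalized to ACTB/GAPDH/POLR2A, and fitted bidirectionally against DMSO.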

[8] = read-out: Cyclin D2 (CCND2), CCND2 (gene 894); assay: LTEA_HepaRG_CCND2: Life Technologies and Expression Analysis (LTEA) Assay for Cyclin D2 (CCND2) using HepaRG (AID 2283449); conditions: mRNA level, 48 h; actives raise or lower the signal
In short: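 Read-out is CCND2 mRNA level measured by qRT-PCR in human HepaRG liver cells and normalised to three housekeeping genes. Chemicals were applied for 48 h at up to 100 uM, with gain or loss fitted relative to 0.5% DMSO.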

[9] = read-out: Cyclin Dependent Kinase Inhibitor 1A (CDKN1A), CDKN1A (gene 1026); assay: LTEA_HepaRG_CDKN1A: Life Technologies and Expression Analysis (LTEA) Assay for Cyclin Dependent Kinase Inhibitor 1A (CDKN1A) using HepaRG (AID 2283450); conditions: mRNA level, 48 h; actives raise or lower the signal
In short: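 HepaRG, 48 h dosing, 8-pt half-log series from 100 uM top, 0.5% DMSO vehicle, duplicates. Readout: TaqMan qRT-PCR of CDKN1A transcript, housekeeping-normalized (ACTB, GAPDH, POLR2A). Up/down curve fit relative to DMSO.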

[10] = CEETOX_H295R_OHPREG: CeeTox H295R High-throughput Steroidogenesis Assay for OH-Pregnenolone (OHPREG) (AID 2283434); conditions: actives raise or lower the signal
In short: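 Hormone levels in spent medium were measured by tandem mass spectrometry following liquid-liquid extraction. Cells (H295R) had been forskolin-stimulated (10 uM, 48 h) before a 48 h chemical exposure at 0.1% DMSO, with activity fitted in both directions against DMSO.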

[11] = CEETOX_H295R_OHPROG: CeeTox H295R High-throughput Steroidogenesis Assay for OH-Progesterone (OHPROG) (AID 2283435); conditions: actives raise or lower the signal
In short: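 H295R human adrenal cells were prestimulated 48 h with 10 uM forskolin, then exposed 48 h to test chemical (0.1% DMSO final). 17alpha-hydroxyprogesterone in medium was measured by HPLC-MS/MS after MTBE extraction; bidirectional fitting vs DMSO.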

[12] = CEETOX_H295R_ESTRADIOL: CeeTox H295R High-throughput Steroidogenesis Assay for Estradiol (AID 2283440); conditions: actives raise or lower the signal;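 also: estradiol secreted into medium quantified by LC-MS/MS after dansyl derivatisation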
In short: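 H295R, 48 h forskolin (10 uM) prestim → 48 h compound, 0.1% DMSO final. Estradiol in medium: MTBE extraction, dansyl chloride derivatization, LC-MS/MS. Fit bidirectional vs DMSO baseline; MTT viability in same wells.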

[13] = CEETOX_H295R_ESTRONE: CeeTox H295R High-throughput Steroidogenesis Assay for Estrone (AID 2283441); conditions: actives raise or lower the signal;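 also: estrone secreted into medium measured by LC-MS/MS after dansyl derivatization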
In short: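 H295R cells; 48 h forskolin (10 uM) prestimulation; 48 h compound exposure, 0.1% DMSO final. Medium estrone: MTBE extraction, dansyl derivatization, HPLC-MS/MS. Bidirectional fit vs DMSO.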

[14] = CEETOX_H295R_PROG: CeeTox H295R High-throughput Steroidogenesis Assay for Progesterone (PROG) (AID 2283442); conditions: actives raise or lower the signal;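 as to AC50: human H295R adrenal cells primed with 10 µM forskolin before dosing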
In short: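 Progesterone read-out: HPLC-MS/MS on MTBE extracts of conditioned medium after 48 h chemical exposure of forskolin-primed (10 uM, 48 h) H295R cells. Gain or loss of signal was fitted relative to DMSO baseline.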

[15] = CEETOX_H295R_CORTIC: CeeTox H295R High-throughput Steroidogenesis Assay for Corticosterone (CORTIC) (AID 2283437); conditions: actives raise or lower the signal;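 also: corticosterone secreted into medium quantified by mass spectrometry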
In short: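 Corticosterone secreted into medium is measured by reverse-phase HPLC with tandem MS following liquid-liquid extraction. Cells are forskolin-stimulated (10 uM, 48 h) before 48 h test exposure; activity fitted in both directions against DMSO.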

[16] = CEETOX_H295R_CORTISOL: CeeTox H295R High-throughput Steroidogenesis Assay for Cortisol (AID 2283438); conditions: actives raise or lower the signal;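 also: cortisol secreted into medium quantified by LC-MS/MS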
In short: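 H295R human adrenal cells were prestimulated 48 h with 10 uM forskolin, then exposed 48 h to test chemical (0.1% DMSO final). Medium cortisol was quantified by HPLC-MS/MS after MTBE extraction; bidirectional fitting relative to DMSO baseline.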

[17] = CEETOX_H295R_DOC: CeeTox H295R High-throughput Steroidogenesis Assay for DOC (AID 2283439); conditions: actives raise or lower the signal
In short: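 H295R adrenal cells prestimulated 48 h with 10 uM forskolin, then exposed 48 h to test chemical (0.1% DMSO final). Medium 11-deoxycorticosterone extracted with MTBE, quantified by HPLC-MS/MS; bidirectional fit versus DMSO baseline; MTT viability in same wells.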

[18] = CEETOX_H295R_11DCORT: CeeTox H295R High-throughput Steroidogenesis Assay for 11-Deoxycortisol (11DCORT) (AID 2283432); conditions: actives raise or lower the signal
In short: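 H295R cells; 10 uM forskolin prestim 48 h; compound in 0.1% DMSO 48 h; media extracted with MTBE; 11-deoxycortisol by LC-MS/MS, 7-point standard curve; gain/loss vs DMSO baseline; viability by MTT in same wells.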

Sequence of Retinoic acid receptor RXR-alpha (Homo sapiens) (P19793 whole entry, looked up, the tested form may be a part): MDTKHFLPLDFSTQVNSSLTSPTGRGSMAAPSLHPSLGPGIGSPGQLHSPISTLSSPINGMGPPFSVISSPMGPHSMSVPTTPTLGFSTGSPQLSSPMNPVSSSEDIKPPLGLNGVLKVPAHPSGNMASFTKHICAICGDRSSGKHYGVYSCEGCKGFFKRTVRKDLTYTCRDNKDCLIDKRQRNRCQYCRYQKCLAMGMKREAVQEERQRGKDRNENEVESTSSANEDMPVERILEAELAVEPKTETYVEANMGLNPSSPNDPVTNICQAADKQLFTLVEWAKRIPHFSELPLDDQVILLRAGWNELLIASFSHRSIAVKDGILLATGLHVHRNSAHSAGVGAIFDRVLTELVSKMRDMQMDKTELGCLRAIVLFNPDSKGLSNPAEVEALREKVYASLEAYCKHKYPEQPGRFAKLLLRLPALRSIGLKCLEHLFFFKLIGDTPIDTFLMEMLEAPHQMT
Sequence of Peroxisome proliferator-activated receptor gamma (Homo sapiens) (P37231 whole entry, looked up, the tested form may be a part): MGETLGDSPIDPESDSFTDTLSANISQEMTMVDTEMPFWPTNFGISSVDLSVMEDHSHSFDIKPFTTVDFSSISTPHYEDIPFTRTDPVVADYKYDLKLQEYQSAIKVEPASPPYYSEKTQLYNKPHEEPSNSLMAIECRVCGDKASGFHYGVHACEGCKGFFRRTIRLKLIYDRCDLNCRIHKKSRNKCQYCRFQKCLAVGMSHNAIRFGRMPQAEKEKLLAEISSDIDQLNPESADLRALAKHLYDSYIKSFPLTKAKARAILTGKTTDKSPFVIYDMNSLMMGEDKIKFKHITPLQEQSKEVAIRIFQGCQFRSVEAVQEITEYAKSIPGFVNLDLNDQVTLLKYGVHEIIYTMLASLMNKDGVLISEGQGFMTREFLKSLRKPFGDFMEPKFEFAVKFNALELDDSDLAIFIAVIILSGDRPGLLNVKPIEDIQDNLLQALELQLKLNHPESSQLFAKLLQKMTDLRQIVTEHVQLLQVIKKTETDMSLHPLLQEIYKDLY
Sequence of Fatty acid synthase (Homo sapiens) (P49327 whole entry, looked up): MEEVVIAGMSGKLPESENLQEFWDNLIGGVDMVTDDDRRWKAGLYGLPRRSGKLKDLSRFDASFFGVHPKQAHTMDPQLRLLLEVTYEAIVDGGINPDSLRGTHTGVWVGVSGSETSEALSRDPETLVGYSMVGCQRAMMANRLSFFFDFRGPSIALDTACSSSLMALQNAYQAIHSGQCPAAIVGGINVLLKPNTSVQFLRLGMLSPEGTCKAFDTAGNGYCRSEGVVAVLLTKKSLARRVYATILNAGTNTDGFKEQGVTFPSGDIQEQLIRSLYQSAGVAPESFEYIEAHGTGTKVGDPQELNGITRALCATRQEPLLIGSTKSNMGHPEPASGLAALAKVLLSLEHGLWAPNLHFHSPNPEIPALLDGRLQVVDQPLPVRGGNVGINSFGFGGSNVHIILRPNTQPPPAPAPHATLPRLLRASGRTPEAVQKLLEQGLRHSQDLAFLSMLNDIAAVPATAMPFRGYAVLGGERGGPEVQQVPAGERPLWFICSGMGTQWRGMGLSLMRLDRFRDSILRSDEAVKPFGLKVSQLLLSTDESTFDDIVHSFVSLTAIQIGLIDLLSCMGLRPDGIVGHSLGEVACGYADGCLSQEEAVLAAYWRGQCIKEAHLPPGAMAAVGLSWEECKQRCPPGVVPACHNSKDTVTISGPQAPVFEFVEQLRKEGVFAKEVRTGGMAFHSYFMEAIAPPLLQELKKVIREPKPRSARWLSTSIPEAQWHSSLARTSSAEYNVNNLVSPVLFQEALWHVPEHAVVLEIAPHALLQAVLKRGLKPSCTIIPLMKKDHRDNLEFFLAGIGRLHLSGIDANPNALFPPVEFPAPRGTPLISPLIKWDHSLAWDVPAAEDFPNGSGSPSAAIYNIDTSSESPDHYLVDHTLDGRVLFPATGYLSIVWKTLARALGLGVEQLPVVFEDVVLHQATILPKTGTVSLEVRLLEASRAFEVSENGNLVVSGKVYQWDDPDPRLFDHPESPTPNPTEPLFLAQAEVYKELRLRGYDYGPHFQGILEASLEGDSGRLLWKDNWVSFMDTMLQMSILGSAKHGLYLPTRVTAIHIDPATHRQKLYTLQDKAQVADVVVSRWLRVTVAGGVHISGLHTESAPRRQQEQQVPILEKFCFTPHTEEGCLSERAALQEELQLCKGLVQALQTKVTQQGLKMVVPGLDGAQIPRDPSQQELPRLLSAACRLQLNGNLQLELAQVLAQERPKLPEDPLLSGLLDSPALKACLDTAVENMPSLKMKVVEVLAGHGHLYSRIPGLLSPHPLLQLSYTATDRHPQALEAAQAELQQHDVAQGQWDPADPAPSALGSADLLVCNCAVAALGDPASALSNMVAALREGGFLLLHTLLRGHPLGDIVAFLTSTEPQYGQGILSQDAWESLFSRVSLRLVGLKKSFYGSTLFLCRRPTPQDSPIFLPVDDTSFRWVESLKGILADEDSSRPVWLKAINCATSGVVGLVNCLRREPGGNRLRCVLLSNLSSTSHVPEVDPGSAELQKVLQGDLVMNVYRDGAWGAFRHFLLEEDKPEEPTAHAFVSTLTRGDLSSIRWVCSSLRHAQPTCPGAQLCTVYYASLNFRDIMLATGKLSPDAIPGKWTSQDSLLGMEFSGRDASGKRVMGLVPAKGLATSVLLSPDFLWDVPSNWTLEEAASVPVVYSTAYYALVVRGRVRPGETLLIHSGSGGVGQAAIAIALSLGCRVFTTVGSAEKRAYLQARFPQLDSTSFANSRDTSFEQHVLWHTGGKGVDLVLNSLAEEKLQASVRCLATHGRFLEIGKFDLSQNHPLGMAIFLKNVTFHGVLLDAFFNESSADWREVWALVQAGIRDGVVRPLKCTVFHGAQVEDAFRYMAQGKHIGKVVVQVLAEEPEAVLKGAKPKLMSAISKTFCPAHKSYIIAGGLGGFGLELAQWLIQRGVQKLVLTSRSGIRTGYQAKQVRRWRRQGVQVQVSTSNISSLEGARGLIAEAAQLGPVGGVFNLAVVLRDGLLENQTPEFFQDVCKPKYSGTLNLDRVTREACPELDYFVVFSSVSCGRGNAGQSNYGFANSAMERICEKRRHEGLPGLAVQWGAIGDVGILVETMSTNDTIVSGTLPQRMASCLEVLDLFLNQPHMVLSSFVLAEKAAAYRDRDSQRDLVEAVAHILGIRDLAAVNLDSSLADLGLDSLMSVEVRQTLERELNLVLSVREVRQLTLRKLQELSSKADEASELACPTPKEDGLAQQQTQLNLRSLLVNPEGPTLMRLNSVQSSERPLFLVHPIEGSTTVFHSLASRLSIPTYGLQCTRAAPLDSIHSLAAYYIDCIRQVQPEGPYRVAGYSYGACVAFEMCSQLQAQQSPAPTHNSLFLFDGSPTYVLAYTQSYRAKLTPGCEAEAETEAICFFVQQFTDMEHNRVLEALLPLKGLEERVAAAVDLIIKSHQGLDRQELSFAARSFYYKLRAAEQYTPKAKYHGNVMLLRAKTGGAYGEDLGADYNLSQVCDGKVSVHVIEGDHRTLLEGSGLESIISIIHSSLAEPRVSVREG
Sequence of Bile acid receptor (Homo sapiens) (Q96RI1 whole entry, looked up, the tested form may be a part): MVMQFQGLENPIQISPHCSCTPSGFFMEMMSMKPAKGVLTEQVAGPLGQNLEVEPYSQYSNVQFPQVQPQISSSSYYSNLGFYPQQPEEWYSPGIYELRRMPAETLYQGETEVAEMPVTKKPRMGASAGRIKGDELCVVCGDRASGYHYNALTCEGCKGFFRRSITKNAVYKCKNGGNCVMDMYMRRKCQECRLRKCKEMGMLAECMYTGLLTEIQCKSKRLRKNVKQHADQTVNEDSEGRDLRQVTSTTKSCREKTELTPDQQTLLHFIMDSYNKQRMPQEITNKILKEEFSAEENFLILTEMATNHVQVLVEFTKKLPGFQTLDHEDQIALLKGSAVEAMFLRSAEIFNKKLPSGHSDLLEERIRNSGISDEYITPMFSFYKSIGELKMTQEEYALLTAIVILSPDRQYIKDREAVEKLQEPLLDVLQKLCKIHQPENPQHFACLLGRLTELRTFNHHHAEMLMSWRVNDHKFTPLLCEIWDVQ

Which results are given for `CC(Oc1ccc(Cl)cc1Cl)C(=O)O` (stereo not given)?
outcome [1]: inactive; outcome [2]: inactive; outcome [3]: inactive; outcome [4]: inactive; outcome [5]: inactive; outcome [6]: inactive; outcome [7]: inactive; outcome [8]: inactive; outcome [9]: inactive

Which AC50 [2] does the source give for `CCCCNC(=O)OCC#CI` here?
The AC50 was 11.4 µM (active).

And the AC50 [3]?
Its AC50 is 11.7 µM (active).

What about the outcome [4] of the same compound?
The outcome was “inactive”.

What about the outcome [5] of the same compound?
The outcome was “inactive”.

And the AC50 [6]?
The AC50 was 0.00316 µM (active).

And the outcome [7]?
Its outcome is “inactive”.

What about the outcome [8] of the same compound?
The outcome was “inactive”.

What about the outcome [9] of the same compound?
The outcome was “inactive”.

With `Oc1ccccc1-c1ccccc1` as the compound, how does the outcome [2] read?
Its outcome is “inactive”.

And the outcome [3]?
The outcome was “inactive”.

And the outcome [4]?
The outcome was “inactive”.

What about the outcome [5] of the same compound?
Its outcome is “inactive”.

What about the outcome [10] of the same compound?
Its outcome is “inactive”.

What about the AC50 [11] of the same compound?
Its AC50 is 71.8 µM (active).

What about the outcome [11] of the same compound?
Its outcome is “inactive”.

What about the AC50 [12] of the same compound?
The AC50 was 32 µM (active).

What about the outcome [12] of the same compound?
The outcome was “inactive”.

And the AC50 [13]?
Its AC50 is 50 µM (active).

And the outcome [13]?
Its outcome is “inactive”.

What about the AC50 [14] of the same compound?
The AC50 was 50 µM (active).

And the outcome [14]?
Its outcome is “inactive”.

And the outcome [6]?
The outcome was “inactive”.

And the outcome [7]?
Its outcome is “inactive”.

What about the outcome [8] of the same compound?
Its outcome is “inactive”.

And the outcome [9]?
The outcome was “inactive”.

For `COP(=S)(OC)Oc1nc(Cl)c(Cl)cc1Cl`, which outcome [1] is on record?
Its outcome is “inactive”.

What about the outcome [2] of the same compound?
The outcome was “inactive”.

And the outcome [3]?
The outcome was “inactive”.

What about the outcome [4] of the same compound?
The outcome was “inactive”.

And the outcome [5]?
Its outcome is “inactive”.

And the outcome [15]?
The outcome was “inactive”.

And the outcome [16]?
The outcome was “inactive”.

And the outcome [17]?
Its outcome is “inactive”.

What about the outcome [12] of the same compound?
Its outcome is “inactive”.

What about the outcome [13] of the same compound?
Its outcome is “inactive”.

What about the outcome [6] of the same compound?
The outcome was “inactive”.

What about the outcome [7] of the same compound?
The outcome was “inactive”.

And the outcome [8]?
Its outcome is “inactive”.

What about the outcome [9] of the same compound?
The outcome was “inactive”.

Which AC50 [1] does the source give for `CC1COC(Cn2cncn2)(c2ccc(Oc3ccc(Cl)cc3)cc2Cl)O1` (stereo not given) here?
Its AC50 is 11.2 µM (active).

And the AC50 [2]?
Its AC50 is 11.4 µM (active).

And the outcome [4]?
The outcome was “inactive”.

What about the outcome [5] of the same compound?
Its outcome is “inactive”.

And the outcome [18]?
The outcome was “inactive”.

And the outcome [10]?
Its outcome is “inactive”.

What about the AC50 [11] of the same compound?
Its AC50 is 0.5 µM (active).

What about the outcome [15] of the same compound?
Its outcome is “inactive”.

What about the AC50 [16] of the same compound?
Its AC50 is 0.372 µM (active).

And the AC50 [17]?
The AC50 was 0.334 µM (active).

And the outcome [12]?
Its outcome is “inactive”.

And the outcome [13]?
Its outcome is “inactive”.

And the outcome [14]?
Its outcome is “inactive”.

And the AC50 [6]?
Its AC50 is 17.9 µM (active).

What about the AC50 [7] of the same compound?
The AC50 was 29.7 µM (active).

What about the outcome [8] of the same compound?
The outcome was “inactive”.

What about the AC50 [9] of the same compound?
The AC50 was 12.7 µM (active).

What does the source list for `CCc1nn(C)c(C(=O)NCc2ccc(C(C)(C)C)cc2)c1Cl`?
AC50 [1]: 0.578 µM (active); AC50 [3]: 11.6 µM (active); outcome [4]: inactive; outcome [5]: inactive; outcome [6]: inactive; AC50 [7]: 42.5 µM (active); outcome [8]: inactive; AC50 [9]: 3.24 µM (active)

What does the source list for `CN(C)C(=S)SSC(=S)N(C)C`?
outcome [1]: inactive; outcome [4]: inactive; outcome [5]: inactive; outcome [6]: inactive; outcome [7]: inactive; outcome [8]: inactive; outcome [9]: inactive
